Only some compounds are listed: those with a hit (about 1.5% of all), similar ones and a draw of the others.
eIF4H inh = inhibitors of RNA binding by human eIF4H. 290,000 tested, 0.94% active. eIF4H fluorescence polarization binding assay. inhibition, % at 35 µM;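 further: calls also rest on retests at 20 µM and on dose response follow-up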
PABP FP inh = blocks human PABP binding to poly(A) RNA; P11940; 290,000 tested, 1% active; AID 2014; fluorescence polarization; calls only at 35 µM;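 further: calls also rest on retests at 20 µM and on dose response follow-up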
eIF4E 4G PPI = eIF4E/eIF4G interaction inhibition in translation initiation; P63073+Q04637; TR-FRET eIF4E-eIF4GI(517-606) binding, 2 h; inhibition, % at 21.7 µM; 220,000 tested, 0.37% active;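 active means inhibition above about 30%, limit read from the data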;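 further: 0% = full FRET control wells and 100% = background wells lacking eIF4GI fragment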
PABP1 MLLE inh = blocks PAM2 peptide binding to the PABP1 MLLE domain; GST-MLLE / FITC-PAM2 fluorescence polarization; 360,000 tested, 0.36% active; P11940; inhibition, % at 20 µM; in the data active means inhibition above about 35%, passing the limit was not always enough;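 further: plate controls were DMSO wells with GST-MLLE for no effect and wells lacking GST-MLLE protein for full effect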
* = called active by the depositor; i = inactive; ? = inconclusive; · = no result given; + = active, no number; ! = not active in a repeat; [ ] = another dose, or the depositor's remark. Unless noted, how the calls were made is not given here.

SMILES | eIF4H inh | PABP FP inh | eIF4E 4G PPI | PABP1 MLLE inh
Cc1ccc(S(=O)(=O)NC(C)C(=O)OCC(=O)Nc2sccc2C(N)=O)cc1 (configuration not stated) | · | · | · | -0.5
COc1ccc([N+](=O)[O-])cc1NC(=O)CCS(=O)(=O)c1ccc(Br)cc1 | 96.0* | i | · | 0.7
COc1cc(/C=C/CNC[C@H]2O[C@@H](n3ccc(N)nc3=O)[C@H](O)[C@@H]2O)ccc1O | · | · | · | -8.8
COCCNC(=O)C1CC(c2cccc(F)c2)=NO1 (configuration not stated) | -1.4 | i | 60.3* | 1.8
CCOC(=O)c1cc(-c2ccc(/C=C3/C(=O)NC(=O)C(C#N)=C3C)o2)ccc1Cl | ? | + | 58.6*[fluorescence artefact?] | 18.4
CCOC(=O)C(=O)N(C)c1c(CC)nc2c(OCCC3CCCCC3)cccn12 | · | · | · | 14.1
C[N+](C)(C)c1ccc(/C=N/Nc2nc(Cl)c(C#N)c(Cl)c2Cl)cc1 | 37.5 | i | 30.1*[fluorescence artefact?] | -128.8
Cc1oc2ccc(O)cc2c1C(=O)c1ccc([N+](=O)[O-])cc1 | + | + | 2.7 | -3.5
CCCCCc1c(O)nc(SCCN(CC)CC)[nH]c1=O | + | + | -5.0 | 5.7
CN(C)c1ccc(NC(=O)CSc2nnc(-c3ccco3)c(-c3ccco3)n2)cc1 | 93.0* | + | · | 25.4
CCOC(=S)SCc1cn2cccc(C)c2n1 | 55.9 | i | 1.7 | 38.9*
O=C1NC(=O)N2CCSC2(Cc2ccccc2)N1 (configuration not stated) | · | · | · | 41.2*
COc1cc2c(cc1OC)CN(C(=O)CC1CC3CCC1C3)CC2 (configuration not stated) | 4.3 | i | -9.5 | 0.4
CCc1ccc(-c2nc(CSCC(=O)N3CCN(c4ccccn4)CC3)c(C)o2)cc1 | -10.1 | i | 2.1 | 38.8*
CCOC(=O)N1CC=C2C(C#N)=C(N)C(C#N)(C#N)[C@H](c3ccc(OCC)c(OCC)c3)[C@H]2C1 | 15.0 | i | -3.3 | -10.8
C=CCOc1cccn2c(N(C=O)Cc3ccccc3)c(CC)nc12 | · | · | · | -3.4
Cn1c(NCc2ccccc2F)nc2cc(-c3cccc(C(F)(F)F)c3)sc2c1=O | · | · | · | -6.3
Cc1ccc(S(=O)(=O)C(C#N)c2nc3ccccc3nc2N2CCN(C)CC2)cc1C (configuration not stated) | 121.5* | + | 0.4 | 23.3
O=C1NC(=S)S/C1=C\c1ccc(SCc2ccccc2)o1 | 80.1* | + | 18.9 | -30.3
Cc1ccc(OCCSc2nnc(NC(=O)c3ccco3)s2)cc1 | -9.1 | i | 2.2 | -2.3
CC(=O)NCCNc1nc2cc(-c3cc(F)ccc3C)sc2c(=O)n1C | · | · | · | -2.1
COC/C=C/C1=CC2=CC(=O)C(C)(OC(=O)c3cnc4ccccc4n3)C(=O)C2=CN1c1ccc(CO)cc1 (configuration not stated) | 102.4* | + | · | ·
Cc1c(C(=O)OC2CCC(C)CC2)[nH]c2c1C(=O)CCC2 (configuration not stated) | 75.0* | i | 3.4 | -1.2
CCOc1ccc(CCN2C(=S)N([C@@H](Cc3ccc(O)cc3)CN3CCC[C@@H]3CN3C(=S)NC[C@@H]3Cc3ccccc3)C[C@@H]2Cc2ccc(O)cc2)cc1 | · | · | · | 30.1
c1ccc(CN2CCC(=NNc3nc4ccccc4[nH]3)CC2)cc1 | 26.0 | i | -7.8 | -30.6
SMILES | eIF4H inh | PABP FP inh | eIF4E 4G PPI | PABP1 MLLE inh
O=C(NCc1ccccc1Cl)c1ccc2sc([C@@H]3O[C@H](CO)[C@H](O)[C@H](O)[C@H]3O)nc2c1 | · | · | · | 24.1
O=C(/C=C/c1cccc2ccccc12)c1ccncc1 | -5.2 | i | 0.5 | 24.9
Cc1ccc(-c2csc3ncn(CC#N)c(=O)c23)cc1 | 38.7 | i | 8.6 | -18.5
O=C(COc1ncnc2ccc(Br)cc12)N1CCOCC1 | 1.0* | + | 5.3 | -10.3
COc1cccc(OCCCn2ccnc2)c1 | -8.1 | i | · | 6.8
CCCn1c(SCC(=O)N(CC)CC)nnc1-c1ccncc1 | -4.2 | i | 4.7 | 9.8
COc1ccc(/C=C(/NC(=O)c2ccccc2)C(=O)N/N=C/c2ccncc2)c(OC)c1 | + | i | 5.0 | -11.2
O=C(CSc1nccc(=O)[nH]1)N1CCCc2ccccc21 | -6.3 | i | -0.9 | 38.1*
NS(=O)(=O)c1ccc(NCc2cnc3ccccc3n2)cc1 | · | · | · | -3.3
O=C(NCCc1ccccc1)C1CCCN1C(=O)NCc1ccccc1 (configuration not stated) | -9.4 | i | -3.1 | -2.1
Cc1ccc(-c2[nH]nc3c2C(C)C(C#N)=C(N)O3)cc1 (configuration not stated) | 9.9* | i | -1.8 | 3.0
S=C(c1ccc(N2CCCC2)cc1)N1CCCCC1 | -4.4 | i | 7.3 | 3.4
CCCCOc1cc(C(=O)NCCN(CC)CC)c2ccccc2n1 | -3.9 | i | 74.2*! | -8.2
CC(=O)c1ccc(OC2(C)CCN(CCOc3ccc(C)cc3)C2)cc1 (configuration not stated) | · | · | · | -6.0
c1ccc(CSc2nnc3c(n2)OC(c2ccco2)Nc2ccccc2-3)cc1 (configuration not stated) | 4.0* | i | -11.4 | 8.9
Cc1c(C(=O)NCc2cccs2)sc(=O)n1Cc1ccc(S(=O)(=O)N(C)C)cc1 | · | · | · | 4.4
COC/C=C/C1=CC2=CC(=O)C(C)(OC(=O)c3cnc4ccccc4n3)C(=O)C2=CN1C1CCCCC1 (configuration not stated) | 28.1 | i | · | ·
C[C@@H]1CN([C@@H](C)CO)C(=O)CCCn2nncc2CO[C@H]1CN(C)S(=O)(=O)c1ccccc1C#N | · | · | · | -6.4
O=c1[nH]c(/C=C\c2cccc(O)c2)nc(O)c1[N+](=O)[O-] | 5.1 | i | · | 11.2
CCOC(=O)C1=CCN(S(=O)(=O)c2ccc(Br)cc2)C1c1ccc(C)cc1 (configuration not stated) | · | · | · | 9.1
COc1cccc(NC(=O)Nc2nnc([C@@H]3C[C@H](O)[C@@H](CO)O3)s2)c1 | · | · | · | 10.3
CN(C)CCCN1C(=O)c2cccc3cccc(c23)C1=O | 8.8 | i | · | 6.2
CC(C)C(NC(=O)c1cccs1)C(=O)NC1=NCCS1 (configuration not stated) | 3.1 | i | 3.7 | 42.2*
CCOC(=O)c1c(NC(=O)C[n+]2ccc(Cc3ccccc3)cc2)sc(C)c1C | 8.7 | i | 0.7 | 3.3
CCN(CC)C(=O)CSc1nnc2nnc3cc(Cl)ccc3n12 | ? | ? | -2.5 | 67.1*
SMILES | eIF4H inh | PABP FP inh | eIF4E 4G PPI | PABP1 MLLE inh
Nc1c(C(=O)NCc2ccco2)sc2nc3c(cc12)C(=O)CCC3 | 88.8* | + | 31.7*[fluorescence artefact?] | 14.4
COc1ccc(NC(=O)C[C@H]2C(=O)N(C3CCCCC3)C[C@@H]2C)cc1 | · | · | · | -1.4
CCCC(=O)N1CCC1(C)C(=O)Nc1scc(C)c1C#N (configuration not stated) | · | · | · | 3.7
O=C(NC1=NCCS1)c1cccs1 | 1.9 | i | 0.7 | 44.5*
Cc1cccc(NC(=O)CCS(=O)(=O)c2ccc3nc(C)sc3c2)c1 | · | · | · | -4.9
CSCC(C)N1CCC(n2nccc2NC(=O)CCOc2ccccc2)CC1 (configuration not stated) | 77.4 | + | · | 13.1
COc1ccc(C(=O)O)cc1NC(=S)NC(=O)/C=C/c1ccc(C(C)C)cc1 | -4.4 | i | · | 38.8*
COc1ccc(Cc2c(-c3ccc(OC)c(OC)c3)nc3ccc(C)cn23)c(C)c1 | · | · | · | -12.7
